Experimental data published in ChEMBL document CHEMBL3433997, “St. Jude Leishmania screening dataset” (2016).

Key:
Assay type in all cases: functional
[1] = molecular target: Solute carrier family 2, facilitated glucose transporter member 1 (Homo sapiens) (UniProt P11166); experiment: ST_JUDE_LEISH: Cytotoxicity at 2uM final concentration against transgenic Leishmania Mexicana promastigotes LmGLUT1 that are glucose transport deficient and complemented with the human glucose transporter GLUT1. Activity is measured by DNA content using SYBR green in vitro
Chain of Solute carrier family 2, facilitated glucose transporter member 1 (Homo sapiens) (P11166 whole entry): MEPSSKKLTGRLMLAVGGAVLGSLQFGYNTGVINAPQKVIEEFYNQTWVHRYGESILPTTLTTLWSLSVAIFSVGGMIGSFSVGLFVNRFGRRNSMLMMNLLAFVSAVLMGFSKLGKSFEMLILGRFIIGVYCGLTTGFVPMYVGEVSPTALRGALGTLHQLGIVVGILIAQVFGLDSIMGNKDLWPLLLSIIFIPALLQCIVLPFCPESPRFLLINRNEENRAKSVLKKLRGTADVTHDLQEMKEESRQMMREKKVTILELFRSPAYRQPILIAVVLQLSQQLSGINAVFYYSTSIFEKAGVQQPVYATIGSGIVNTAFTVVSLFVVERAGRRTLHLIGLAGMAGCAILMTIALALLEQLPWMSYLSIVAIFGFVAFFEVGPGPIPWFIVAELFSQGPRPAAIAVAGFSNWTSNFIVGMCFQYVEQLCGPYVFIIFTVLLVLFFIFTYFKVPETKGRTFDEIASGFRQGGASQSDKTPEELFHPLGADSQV

[2] = molecular target: Hexose transporter 1 (Plasmodium falciparum) (UniProt O97467); experiment: ST_JUDE_LEISH: Cytotoxicity at 2uM final concentration against transgenic Leishmania Mexicana promastigotes LmPfHT that are glucose transport deficient and complemented with the Plasmodium falciparum hexose transporter. Activity is measured by DNA content using SYBR green in vitro
[3] = molecular target: Glucose transporter (Leishmania mexicana) (UniProt O61059); experiment: ST_JUDE_LEISH: Cytotoxicity at 2uM final concentration against transgenic Leishmania Mexicana promastigotes LmGT2 that are glucose transport deficient and complemented with the L. Mexicana glucose transporter 2. Activity is measured by DNA content using SYBR green in vitro

Row | SMILES | inhibition [1] [%] | inhibition [2] [%] | inhibition [3] [%]
1 | COc1ccc2nc(C)cc(Nc3ccc(Oc4ccc(Cl)c5ccccc45)c(Cl)c3)c2c1 | 12.8 | 10.2 | 5.43
2 | O=C(/C=C/c1ccc(I)cc1)NCCCCCN1CCC(c2c[nH]c3ccccc23)CC1 | 3.43 | 1.79 | 2.95
3 | Nc1nc(N)c2cc(CNc3ccc(Cl)c(Cl)c3)ccc2n1 | 8.27 | 6.41 | -0.28
4 | O=C(N[C@H]1CCN(CCc2ccc(O[C@H]3CCNC3)c(Br)c2)C1)c1ccc(Cl)c(Cl)c1 | 0.91 | 3 | 1.43
5 | COc1ccc2nccc([C@@H](O)CN3CCC(NCc4cc5cccc6c5n(c4=O)CCC6)CC3)c2c1 | 2.12 | 2.16 | 2.27
6 | CCOC(=O)c1ccc(OCCOc2ccccc2)cc1 | -0.36 | 1.04 | 0.6
7 | Cn1cc(CCNc2ccnc(N3CCC(c4ncc[nH]4)CC3)n2)c2ccccc21 | -2.77 | -1.57 | -2.28
8 | O=c1cc(NCCCNC(c2ccccc2)c2ccc(Cl)c(Cl)c2)[nH]c2ccccc12 (stereo not given) | -1.95 | -1.47 | -1.3
9 | O=C(/C=C/c1ccc(Cl)c(Cl)c1)NCCCCCN1CCCN(C(=S)Nc2cccc(Cl)c2)CC1 | 0.6 | -0.74 | 0.17
10 | O=C(NC1CCN(Cc2ccc3c(c2)OCCO3)CC1)c1ccc(-c2cccc(Cl)c2)s1 | 5.55 | 5.55 | 6.98
11 | COc1ccc(CN2CCCN(Cc3cccc(C(=O)Nc4ccc(C)c(F)c4)c3)CC2)cc1 | 0.27 | -1.26 | 1.49
12 | O=C(Nc1cc(C(F)(F)F)cc(C(F)(F)F)c1)Nc1cc(C(F)(F)F)cc(C(F)(F)F)c1 | 1.91 | 4.29 | 3.86
13 | N#Cc1cccc(-c2cccc(C(=O)NC3CCC(CCN4CCc5ccc(C#N)cc5CC4)CC3)c2)c1 (stereo not given) | 10.8 | 8.62 | 11.2
14 | N=C(Nc1ccccc1)Nc1cccc(Cc2ccc([N+](=O)[O-])cc2)n1 | 5.43 | 3.98 | 0.1
15 | Cc1ccc(-c2cc(C(=O)Nc3ccc(S(=O)(=O)N4CCCCC4)cc3)[nH]n2)c(O)c1 | 0.86 | 1.9 | -0.53
16 | Cc1cc(O)c(-c2ccc(Sc3ccc(Cl)cc3)cc2)c(C)n1 | -0.64 | 3.32 | -4.88
17 | Cc1nc(C)c(-c2ccc(Oc3ccc(OC(F)(F)F)cc3)cc2)c(O)c1I | -0.28 | 0.69 | -1.65
18 | CC(NC(=O)NC1CCC(CCN2CCCc3ccccc32)CC1)c1cccc2ccccc12 (stereo not given) | 0.93 | 1.8 | -1.84
19 | CC(C)CCNc1nc2ccccc2nc1Nc1cccc(C(F)(F)F)c1 | 2.21 | 3.55 | 2.32
20 | CNC(=O)C1Cc2c([nH]c3ccc(Br)cc23)C2(CCN(CCc3ccccc3)CC2)N1 (stereo not given) | 5.38 | 3.44 | 6.65
21 | COC(=O)c1cccc(CN(CCC(O)(C(F)(F)F)C(F)(F)F)C(=O)CC2CCCC2)c1 | 3.39 | 1.44 | 1.91
22 | Cc1cc(N2CCCC2)nc(Nc2ccc(NC(=O)c3ccccc3)cc2)n1 | 1.14 | 6.69 | 3.09
23 | COc1cc2nc(N3CCC(CNC(=O)c4cc(Br)c(Br)s4)CC3)nc(N)c2cc1OC | 9.57 | 9.82 | 6.92
24 | COc1cc2nc(-c3ccccc3)nc(N3CCN(C(=O)c4ccco4)CC3)c2cc1OC | 13.7 | 8.22 | 7.06

Row | SMILES | inhibition [1] [%] | inhibition [2] [%] | inhibition [3] [%]
25 | CC(C)N1CCN(C(CN2CCN(CCCOc3cccc(F)c3)CC2)c2ccc(F)cc2)CC1 (stereo not given) | -2.25 | -0.57 | -1.78
26 | CC1(C)N=C(N)N=C(N)N1c1ccc(I)cc1 | 5.79 | 5.57 | 6.6
27 | O=C1Nc2ccccc2/C1=N/NC(=S)N1CCOCC1 | -0.69 | -0.87 | 0.09
28 | Cc1noc(C)c1-c1ccc2c(Nc3ccccc3C(C)(C)C)c(C(=O)NCc3ccccc3)cnc2c1 | 6.6 | 7.11 | 3.62
29 | COc1cccc(Nc2nc(C)cc(NC3CCN(Cc4ccccc4)CC3)n2)c1 | 5.81 | 3.9 | 0.8
30 | COc1cc(NC(=O)C(c2ccc(Cl)cc2)C(C)C)cc(OC)c1 (stereo not given) | 2.88 | 2.55 | 1.33
31 | COc1cc(F)c2ncc(Cl)c(CCN3CCC(NCc4ccc5c(c4)OCCO5)CC3)c2c1 | 41.6 | 54.6 | 68.8
32 | COc1ccc(NC(=O)Nc2ccc(C)c(-c3ccc(C(=O)NCCN4CCCC4)cc3)c2)cc1 | -1.56 | -2.24 | -2.87
33 | CS(=O)(=O)c1ccc(OCCCN(Cc2ccccc2C(F)(F)F)c2ccc(C#N)c(C(F)(F)F)c2)cc1 | 1.51 | 3.33 | 0.65
34 | O=C(O[C@@H]1CN[C@H](C#Cc2cc3ncnc(Nc4ccc5c(cnn5Cc5cccc(F)c5)c4)c3s2)C1)N1CCCC1 | 1.37 | 0.19 | -1.8
35 | COc1ccccc1/C=C/C(=O)N(C)C1CCN(CCCCCNC(=O)/C=C/c2ccc(Cl)c(Cl)c2)C1 (stereo not given) | 1.67 | 1.04 | 0.34
36 | Cc1cccc2nc(-c3ccc(-c4cccc(CN5CCN(CCN6CCOCC6)CC5)c4)s3)[nH]c12 | 0.45 | -1.04 | 0.64
37 | COc1ccc2nccc([C@@H](O)CN3CCC(NCc4ccc5c(n4)NC(=O)CS5)C(F)C3)c2c1 (stereo not given in full) | 2.08 | 1.5 | 1.99
38 | CN(CCCNC(=S)NC12CC3CC(CC(C3)C1)C2)CCCNc1ccnc2cc(Cl)ccc12 | -1.07 | 0.09 | 1.25
39 | Fc1ccc2[nH]c(-c3ccc(-c4ccc(CNCCc5ccncc5)cc4)cc3)nc2c1 | 4.9 | 2.46 | 2.26
40 | CC(=O)Oc1cc(C(=O)Nc2ccc(Cl)cc2)cc2ccccc12 | 7.81 | 5.31 | 5.8
41 | CCn1cc(-c2cc(C(=O)Nc3ccc(OC)cc3C)c3ccccc3n2)c(C)n1 | 7.19 | 4.56 | 3.97
42 | CC1(C)NC(N)=NC(=N)N1OCCNCc1ccc(Cl)cc1 | 4.58 | 4.01 | 3.92
43 | CN(C)CC(=O)Nc1ccc(Nc2nccc(NCC(O)c3ccccc3)n2)cc1 (stereo not given) | 1.63 | 2.79 | 0.21
44 | O=C(Nc1ccccc1)N(Cc1ccc(-c2ccc(CNC3CCCC3)cc2)cc1)C1CCN(Cc2ccccc2)CC1 | 4.17 | 3.43 | 2.32
45 | N#Cc1ccc2[nH]c(-c3cc(-c4cccc(F)c4)cnc3N)nc2c1 | 6.56 | 7.71 | 3.77
46 | CCN1CCC(N(CCCCCCc2ccc(C(F)(F)F)cc2)C(=O)Cn2c(CCc3cccc(F)c3F)cc(=O)c3ccccc32)CC1 | 5.17 | 3.94 | 2.53
47 | CCCCCCCCn1c2c(c(=N)c3c1CCC3)CCCC2 | 94.4 | 95.9 | 92.6
48 | CCN(CC)CCN(Cc1ccc(-c2ccc(C(F)(F)F)s2)cc1)C(=O)Cn1c(CCc2cccc(F)c2F)nc(=O)c2ccccc21 | 1.5 | 2.39 | 2.57

Row | SMILES | inhibition [1] [%] | inhibition [2] [%] | inhibition [3] [%]
49 | CN(C)C(=O)c1cc(CNCc2ccccc2)ccc1-c1cccc(CNCc2ccc(-c3ccccc3)cc2)c1 | 0.97 | 3.85 | 3.02
50 | CS(=O)(=O)c1cccc(-c2cnc(N)c3cc(-c4ccc5c(c4)OCO5)ccc23)c1 | 8.59 | 8.33 | 7.36
51 | Cc1ccccc1C1CCN(C2CCC(NC(=O)/C=C/c3cc(C(F)(F)F)ccc3F)CC2)CC1 (stereo not given) | 2.67 | 2.98 | 3.34
52 | CN1CCC(N(Cc2ccc(-c3ccc(Cl)cc3)cc2)C(=O)Cn2c(CCc3cccc(F)c3F)cc(=O)c3ccccc32)CC1 | 8.97 | 3.73 | 8.07
53 | COc1cc(F)c2ncc(Cl)c(CCN3CCC(NCc4ccc5c(n4)NC(=O)CS5)CC3)c2c1 | 8.34 | 8.44 | -2.08
54 | COc1ccc(C2c3ccccc3-c3nc(N)nc(N)c3C2C)cc1 (stereo not given) | 3.13 | 3.19 | 0.31
55 | c1ccc2c(c1)CN(CC1CCOCC1)CC1(CCN(Cc3c[nH]c4cnccc34)CC1)O2 | 0.57 | 1.23 | 0.88
56 | COc1cc(NC(=O)c2sc(-c3ccc(Cl)cc3)cc2NC(=O)c2ccncc2)ccc1OCCN1CCCC1 | 7.57 | 3.54 | 0.97
57 | COCCn1c(-c2cccc(Cl)c2)nn(-c2ccc([N+](=O)[O-])cc2C#N)c1=S | 3.84 | -0.81 | 3.5
58 | CCCCC(=O)N(CCOC)Cc1ccc(-c2ccc(CNCCC)cn2)cc1 | 7.95 | 6.86 | 5.46
59 | O=C(/C=C/c1ccc(Cl)c(Cl)c1)NCCC(CN1CCC(c2c[nH]c3ccccc23)CC1)c1ccccc1 (stereo not given) | 2.74 | 2.22 | 0.88
60 | CCOC(=O)CC[C@@H](NC(=O)c1ccc(NCc2ccc3ccc4nc(C)[nH]c(=O)c4c3c2)cc1F)C(=O)N[C@@H](Cc1c[nH]c2ccccc12)C(=O)OCC | 1.56 | 1.89 | 3.35
61 | Cc1cc(C2CCN(CCCCNC(=O)c3ccc(-c4ccc(C(F)(F)F)cc4)cc3)CC2)c(C)cc1OCC#N | -0.43 | 1.3 | -0.09
62 | COc1ccc2nccc([C@@H](O)CN3CCC(NC(=O)/C=C/c4ccc5cc(C)[nH]c5c4)CC3)c2c1 | 3.96 | 3.03 | 1.91
63 | CC1CN(Cc2ccc(-c3ccc(-c4nc5cc(F)ccc5[nH]4)cc3)cc2)CC(C)O1 (stereo not given) | 6 | 6.63 | 3.77
64 | CCN(CC)CCN(Cc1ccc(-c2ccc(C(F)(F)F)cc2)cc1)C(=O)c1c[nH]c2ccc(Br)cc12 | 1.48 | 1.01 | 2.1
65 | Oc1ccc2ccccc2c1C=NNc1nc(=Nc2ccccc2)nc(N2CCOCC2)[nH]1 | 4.21 | 3.72 | 0.2
66 | COc1ccc(CCN2CCC(Nc3nc4ccccc4n3CCc3ccc(OC)cc3)CC2)cc1 | 4.38 | -1.39 | 12.5
67 | COc1ccc(CNC(=O)c2cnc3c(O)cccc3c2Nc2cccc(NC(=O)c3ccc(F)cc3)c2)cc1 | 76 | 78.5 | 75.3
68 | COc1ccc(-c2ccc(NC(=O)c3cccc(C#N)c3)cc2)cc1CN(C)C | 1.28 | 0.34 | 0.41
69 | CCCCCCNCCOc1ccc(-c2nc(-c3ccccc3)c(-c3ccccc3)[nH]2)cc1 | 4.61 | 1.32 | 1.62
70 | COc1cc(C2Nc3ccc4ccccc4c3C3=C2C(=O)CC(C)(C)C3)ccc1Oc1ccc([N+](=O)[O-])cc1C#N (stereo not given) | 4.18 | 4.07 | -0.66
